Among the data in article PMC11062922 (Nature Chemical Biology, 2023) are potency estimated from few doses values, retold here.

What all share (set-up): species or system human, MV4-11 + K-562 + COLO205 + SK-N-BE2 + OVCAR-8
One assay deals with ABL1. The conditions noted are these: read-out: apparent Kd, n = 1.
For another assay, the system named is ABL2. The note with it: read-out: apparent Kd, n = 1.
The next assay deals with AURKB. The conditions noted are these: read-out: apparent Kd, n = 1.
A further assay deals with BTK. The note with it: read-out: apparent Kd, n = 1.
A further assay deals with EPHB1. The note with it: read-out: apparent Kd, n = 1.
Another assay relates to LCK. The note with it: read-out: apparent Kd, n = 1.
A further assay has as its system MAP3K11. The conditions noted are these: read-out: apparent Kd, n = 1.
The test system of a further assay is NUAK2. The conditions noted are these: read-out: apparent Kd, n = 1.
Another assay concerns PAK6. The conditions noted are these: read-out: apparent Kd, n = 1.
The test system of a further assay is PTK6. The note with it: read-out: apparent Kd, n = 1.
For a further assay, the system named is RPS6KA3. The conditions noted are these: read-out: apparent Kd, n = 1.
Another assay deals with ACVR1B. The note with it: read-out: apparent Kd, n = 1.
Another assay deals with CIT. The conditions noted are these: read-out: apparent Kd, n = 1.
The subject of the next assay is MAPK14. The conditions noted are these: read-out: apparent Kd, n = 1.
The next assay relates to CDC42BPB. The note with it: read-out: apparent Kd; compound concentrations: 100 nM and 1000 nM (sheet 'Samples'), CATDS: 4.0403129227197304E-3; n = 1.
Another assay concerns PIK3CD. The conditions noted are these: read-out: apparent Kd; compound concentrations: 100 nM and 1000 nM (sheet 'Samples'), CATDS: 4.6666042012861897E-2; n = 1.
For the next assay, the system named is PKN2. The note with it: read-out: apparent Kd; compound concentrations: 100 nM and 1000 nM (sheet 'Samples'), CATDS: 4.0047157593236004E-3; n = 1.
The next assay deals with PRKCA. The note with it: read-out: apparent Kd; compound concentrations: 100 nM and 1000 nM (sheet 'Samples'), CATDS: 3.58231732022705E-3; n = 1.
The next assay relates to RPS6KB1. The note with it: read-out: apparent Kd; compound concentrations: 100 nM and 1000 nM (sheet 'Samples'), CATDS: 4.5805386510862304E-3; n = 1.
The next assay concerns TTK. The conditions noted are these: read-out: apparent Kd; compound concentrations: 100 nM and 1000 nM (sheet 'Samples'), CATDS: 3.8760622756019202E-3; n = 1.
Where [1] appears, read: compound concentrations:100 nM and 1000 nM (sheet 'Samples').

Like-named read-outs stand apart in the source and are kept apart here.

As to `O=C1NC(=O)C(N2CCc3ccccc32)=C1c1ccccc1Cl` [SB-373598], the potency estimated from few doses in the assay with ABL1 (setting [1]) is 172 nM; in the assay on ABL2 (setting [1]), 329 nM; in the assay with AURKB (setting [1]), 466 nM; with BTK (setting [1]) it was 124 nM; in the assay on EPHB1 (setting [1]), 373 nM; in the assay with LCK (setting [1]) it was 138 nM. The potency estimated from few doses with MAP3K11 (setting [1]) is 1040 nM; in the assay on NUAK2 (setting [1]) it was 780 nM; in the assay with PAK6 (setting [1]), 419 nM; with PTK6 (setting [1]), 606 nM; in the assay with RPS6KA3 (setting [1]), 966 nM.

`Cc1ccc2c(-c3ccncc3)c(-c3ccc(F)cc3)nn2c1.Cl` [GW461484A]: the potency estimated from few doses with ABL1 (setting [1]) was 1220 nM; in the assay on ABL2 (setting [1]) it was 571 nM; with ACVR1B (setting [1]) it was 696 nM; in the assay with BTK (setting [1]) it was 801 nM; in the assay on CIT (setting [1]) it was 2120 nM; with EPHB1 (setting [1]), 384 nM. In addition, the potency estimated from few doses is 730 nM in the assay on LCK (setting [1]), 465 nM with MAPK14 (setting [1]), 871 nM with PTK6 (setting [1]) and 1950 nM in the assay with RPS6KA3 (setting [1]).

Turning to `Cn1ncc2c(N)ncnc21` [SKF-18267], the potency estimated from few doses in the assay with ABL1 (compound concentrations: 100 nM and 1000 nM (sheet 'Samples'), CATDS: 4.5890401321851898E-3) is 972 nM; in the assay with ABL2 (compound concentrations: 100 nM and 1000 nM (sheet 'Samples'), CATDS: 5.0197498438992799E-3), 808 nM; in the assay on ACVR1B (compound concentrations: 100 nM and 1000 nM (sheet 'Samples'), CATDS: 5.9618595467290699E-3), 587 nM; in the assay with AURKB (compound concentrations: 100 nM and 1000 nM (sheet 'Samples'), CATDS: 5.1927798123429401E-3), 756 nM; in the assay on BTK (compound concentrations: 100 nM and 1000 nM (sheet 'Samples'), CATDS: 5.3280284172791698E-3), 720 nM; with CDC42BPB it was 1300 nM. Moreover, the potency estimated from few doses is 1300 nM in the assay on CIT (compound concentrations: 100 nM and 1000 nM (sheet 'Samples'), CATDS: 4.0396253783402704E-3); 796 nM in the assay with EPHB1 (compound concentrations: 100 nM and 1000 nM (sheet 'Samples'), CATDS: 5.0582838235080502E-3); 1290 nM in the assay on MAP3K11 (compound concentrations: 100 nM and 1000 nM (sheet 'Samples'), CATDS: 4.0610212954189503E-3); 712 nM in the assay with MAPK14 (compound concentrations: 100 nM and 1000 nM (sheet 'Samples'), CATDS: 5.3577076045461004E-3); 40.8 nM in the assay on PIK3CD; 1330 nM in the assay with PKN2. In addition, the potency estimated from few doses in the assay on PRKCA was 1810 nM; in the assay on PTK6 (compound concentrations: 100 nM and 1000 nM (sheet 'Samples'), CATDS: 4.9971490936353098E-3), 815 nM; in the assay on RPS6KA3 (compound concentrations: 100 nM and 1000 nM (sheet 'Samples'), CATDS: 4.3523145160936898E-3), 1090 nM; in the assay on RPS6KB1, 976 nM; with TTK, 1450 nM.

For `O=C1N=C(NCCc2ccc(Cl)cc2)S/C1=C\c1ccc2ncccc2c1` [RO4498479-000], the potency estimated from few doses is 536 nM with ABL1 (compound concentrations: 100 nM and 1000 nM (sheet 'Samples'), CATDS: 1.01576334348417E-2); 201 nM with ABL2 (compound concentrations: 100 nM and 1000 nM (sheet 'Samples'), CATDS: 1.7069961948359198E-2); 1200 nM with AURKB (compound concentrations: 100 nM and 1000 nM (sheet 'Samples'), CATDS: 7.59982177866047E-3); 297 nM with BTK (compound concentrations: 100 nM and 1000 nM (sheet 'Samples'), CATDS: 1.35831068182147E-2); 290 nM in the assay with EPHB1 (compound concentrations: 100 nM and 1000 nM (sheet 'Samples'), CATDS: 1.3764533210370701E-2); 313 nM in the assay with LCK (compound concentrations: 100 nM and 1000 nM (sheet 'Samples'), CATDS: 1.3202335772702E-2). The potency estimated from few doses is 733 nM in the assay on MAP3K11 (compound concentrations: 100 nM and 1000 nM (sheet 'Samples'), CATDS: 8.9469693791647507E-3); 1100 nM with NUAK2 (compound concentrations: 100 nM and 1000 nM (sheet 'Samples'), CATDS: 7.8006037154547897E-3); 357 nM in the assay with PTK6 (compound concentrations: 100 nM and 1000 nM (sheet 'Samples'), CATDS: 1.2314432114231401E-2); 1020 nM in the assay with RPS6KA3 (compound concentrations: 100 nM and 1000 nM (sheet 'Samples'), CATDS: 7.9720572811278097E-3).

Consider `CCn1c(-c2nonc2N)nc2c(C#CC(C)(C)O)nc(OC[C@@H](N)c3ccccc3)cc21` [GSK938890A], for which the potency estimated from few doses in the assay on PAK6 (compound concentrations: 100 nM and 1000 nM (sheet 'Samples'), CATDS: 9.3701498593083701E-2) is 129 nM.

For the molecule `Cl.NCc1ccc(-c2nc(-c3ccc(Cl)c(O)c3)c(-c3ccncc3)[nH]2)cc1` [SB-476429-A], the potency estimated from few doses in the assay on MAPK14 (setting [1]) is 113 nM.

`CN(c1ccc(NC(=O)N2CCN(CCCN3CCOCC3)CC2)cc1)c1ccnc(Nc2ccc(CS(C)(=O)=O)cc2)n1.Cl` [GW830899A]: the potency estimated from few doses in the assay on ABL1 (compound concentrations: 100 nM and 1000 nM (sheet 'Samples'), CATDS: 2.13093198764688E-2) was 1300 nM; in the assay on MAP3K11 (compound concentrations: 100 nM and 1000 nM (sheet 'Samples'), CATDS: 1.83131031951747E-2), 1980 nM; in the assay with MAPK14 (compound concentrations: 100 nM and 1000 nM (sheet 'Samples'), CATDS: 2.4950407737396499E-2), 905 nM.

Regarding `Cc1ccc(Nc2ccnc(Nc3ccc4c(c3)CS(=O)(=O)C4)n2)cc1O.Cl` [GW579362A], the potency estimated from few doses is 1330 nM in the assay with ABL1 (compound concentrations: 100 nM and 1000 nM (sheet 'Samples'), CATDS: 2.9223994432995299E-2); 448 nM in the assay with ABL2 (compound concentrations: 100 nM and 1000 nM (sheet 'Samples'), CATDS: 4.4791805431594098E-2); 1770 nM in the assay on MAP3K11 (compound concentrations: 100 nM and 1000 nM (sheet 'Samples'), CATDS: 2.6959638591647499E-2); 1290 nM in the assay on MAPK14 (compound concentrations: 100 nM and 1000 nM (sheet 'Samples'), CATDS: 2.9505107428945899E-2); 1200 nM in the assay with PTK6 (compound concentrations: 100 nM and 1000 nM (sheet 'Samples'), CATDS: 3.01604654859133E-2).
